Compound activity from PubChem BioAssay.
SW480 rerep: A quantitative high throughput screen for small molecules that induce DNA re-replication in SW480 colon adenocarcinoma cells. hit rate 1.8% among 340,000. Potency, µM (top dose mostly 46.1 µM), actives largely listed as activators. SW480 DNA re-replication, Hoechst DNA content imaging, 48 h; further: nearly all actives have a fitted effect of over 55% in size
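Image-based read-out: total Hoechst fluorescence of nuclei (405 nm excitation, 500-530 nm emission), with hits raising the fraction of high-intensity nuclei. SW480 colon cells incubated 48 hr with compounds at 37 C.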
MCF10A rerep: A quantitative high throughput screen for small molecules that induce DNA re-replication in MCF 10a normal breast cells. MCF 10A DNA re-replication, Hoechst nuclear intensity, 48 h. Potency, µM (titrated, usually from 46.1 µM), usual class: activators. hit rate 2.9% among 350,000; further: nearly all actives have a fitted effect of over 50% in size
ELG1 repair inh: qHTS screen for small molecules that inhibit ELG1-dependent DNA repair in human embryonic kidney (HEK293T) cells expressing luciferase-tagged ELG1 | HEK293T ELG1-luciferase reporter, luminescence, 16 h; DNA damage induced by 5-fluorouridine | Potency, µM (highest dose often 46.1 µM), hits mostly inhibitors | hit rate 2.3% among 330,000 | AID 504467, 2011; further: nearly all actives have a fitted effect of over 55% in size
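Quantitative HTS, concentration-response format. 2,000 cells/well co-treated with 5-fluorouridine and compound, 16 hr in 5% CO2 at 37 °C; ONE-Glo luminescence read after 30 min.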
KB-3-1 tox: qHTS assay for MDR1-selective chemotherapeutics: Primary screen using the parental adenocarcinoma cell KB-3-1; KB-3-1 viability, CellTiter-Glo ATP luminescence, 72 h; Potency, µM (titrated, usually from 46.1 µM), actives largely listed as cytotoxic; hit rate 1.4% among 400,000; further: nearly all actives have a fitted effect of over 60% in size
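Parental KB-3-1 adenocarcinoma cells in phenol-red-free DMEM with 10% FBS were pin-treated with compounds at several concentrations, incubated 72 h at 37 °C, and viability read by CellTiter-Glo luminescence; concentration-effect curves were fitted after normalization.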
KB-V1 cytotox: qHTS assay for MDR1-selective chemotherapeutics: Primary screen using the drug-selected MDR subline cells KB-V1 | KB-V1 MDR cells viability, CellTiter-Glo, 72 h | Potency, µM (top dose mostly 46.1 µM), actives largely listed as cytotoxic | AID 1347076, 2019 | hit rate 3.4% among 400,000; further: nearly all actives have a fitted effect of over 60% in size
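KB-V1, DMEM (no phenol red) + 10% FBS; cpd pin-transferred, titration series; 72 h, 37 degrees C; CellTiter-Glo, luminescence. Data normalized, curve-fit.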
Of the large screens only hits and unclear results are named; the others gave an inactive call. This is a sample that favours compounds with a hit; in the whole collection about 8.1% have one here. The call rests on the fitted dose curve; in most records, active means well fitted curve in the direction sought with a large enough effect; inconclusive means small, poorly fitted or top-dose-only effect, or another doubt; inactive means no such curve, though single readings can be large; an effect the other way counts as inactive or inconclusive.

COc1ccc(NC(=O)c2ccc(NCCCN3CCOCC3)c([N+](=O)[O-])c2)cc1	KB-3-1 tox inconclusive, KB-V1 cytotox 9.2µM
Cc1nc(N2CCOCC2)nc(N2CCCCC2C)c1[N+](=O)[O-] (stereo unspecified)	KB-3-1 tox inconclusive, KB-V1 cytotox inconclusive
Clc1ccc(SCc2nc3ccccc3[nH]2)cc1	MCF10A rerep inconclusive, ELG1 repair inh inconclusive, KB-V1 cytotox 23µM
CC1CN(S(=O)(=O)c2ccc(C(=O)Nc3ccc(S(=O)(=O)N4CCOCC4)cc3)cc2)CC(C)O1 (stereo unspecified)	ELG1 repair inh 8.2µM
COc1ccc(-c2nc(CS(=O)(=O)CC(=O)NCCc3cc(OC)ccc3OC)c(C)o2)cc1	ELG1 repair inh inconclusive, KB-V1 cytotox 8.2µM
Clc1ccc(-n2ncc3c(NCc4ccco4)ncnc32)cc1	SW480 rerep inconclusive, MCF10A rerep inconclusive, KB-3-1 tox 5.01µM, KB-V1 cytotox inconclusive
CCCCN(CCCC)c1ccc(C=Nc2ccc(/C=C/c3ccnc4ccccc34)cc2)cc1C	KB-3-1 tox inconclusive, KB-V1 cytotox 23µM (no result: SW480 rerep, MCF10A rerep, ELG1 repair inh)
CCCOc1ccc(-c2c(C(=O)N/N=C/c3cccs3)nnn2-c2nonc2N)cc1	none
CCn1c(/C=C/N(C)c2ccccc2)[n+](CC)c2ccc(Cl)cc21	ELG1 repair inh inconclusive, KB-3-1 tox 5.2µM
CCOC(=O)CN1C(=O)C(C)(C)Oc2ccc(C(=O)Nc3ccccc3)cc21	ELG1 repair inh 13µM
O=C(/C(=C/O)N=Nc1ccc(Cl)cc1)c1ccncc1	SW480 rerep inconclusive, MCF10A rerep inconclusive, KB-3-1 tox 13µM
OC[C@@H]1CN(Cc2cccc(C(F)(F)F)c2)C[C@H](n2cnc3c(NC4CC4)ncnc32)O1	none (no result: SW480 rerep, MCF10A rerep, ELG1 repair inh)
COc1ccc(S(=O)(=O)N2CCCc3ccccc32)cc1[N+](=O)[O-]	SW480 rerep 20.6µM, MCF10A rerep 4.11µM, ELG1 repair inh inconclusive, KB-3-1 tox 4.11µM, KB-V1 cytotox inconclusive
O=C(/C=C/c1ccc(F)cc1)Nc1cccc([S+](=O)([O-])Nc2ccccc2F)c1	none (no result: SW480 rerep, MCF10A rerep, ELG1 repair inh)
COc1cc(OC)c(N(C)S(=O)(=O)c2cccc(C(=O)OCC(=O)N3CCOCC3)c2)cc1Cl	ELG1 repair inh inconclusive, KB-V1 cytotox inconclusive
Cn1nc(-c2ccncc2)nc2c(=O)n(C)c(=O)nc1-2	KB-3-1 tox 1.8µM, KB-V1 cytotox inconclusive (no result: SW480 rerep, MCF10A rerep, ELG1 repair inh)
CCOc1ccc(CNC(=O)c2cccc(NC(=O)C3=C(C)OCCS3)c2)cc1	ELG1 repair inh inconclusive
CN(C(=O)CCN1C(=O)c2ccccc2C1=O)C1CCCCC1	none
Cc1ccc(NC(=O)C2CCCN(S(=O)(=O)c3c(C)noc3/C=C/N(C)C)C2)c(C)c1 (stereo unspecified)	MCF10A rerep inconclusive
Fc1ccc(-n2ncc3c(Nc4cccc(Cl)c4)ncnc32)cc1	none (no result: SW480 rerep, MCF10A rerep, ELG1 repair inh)
Cc1ccc(C(=O)/C=C/c2cn(CC(O)CN3CCOCC3)c3ccccc23)cc1 (stereo unspecified)	SW480 rerep 21µM, MCF10A rerep 13µM, KB-3-1 tox inconclusive
COc1ccc(-c2cc(C(=O)NCc3cccnc3)no2)cc1OC	ELG1 repair inh inconclusive, KB-V1 cytotox 20.6µM
CCN(CC)C(=O)C1CCN(S(=O)(=O)c2ccc3oc4ccccc4c3c2)CC1	ELG1 repair inh inconclusive, KB-V1 cytotox 12µM
CCCN(CCC)CCNC(=O)Cn1cnc2sc(C)c(S(=O)(=O)N3CCN(c4ccccc4OC)CC3)c2c1=O	none (no result: SW480 rerep, MCF10A rerep, ELG1 repair inh)
CCOC(=O)c1[nH]c2ccccc2c1NC(=O)c1cc(OCC)c(OCC)c(OCC)c1	none (no result: SW480 rerep, MCF10A rerep, ELG1 repair inh)
O=C(CSc1ncc(CO)n1Cc1ccccc1)Nc1ccc(C(F)(F)F)cc1	KB-V1 cytotox inconclusive (no result: SW480 rerep, MCF10A rerep, ELG1 repair inh)
Cc1ccc(NS(=O)(=O)c2ccc3c(c2)c(=O)n(C)c(=O)n3C)cc1F	SW480 rerep inconclusive, ELG1 repair inh inconclusive, KB-3-1 tox 18µM, KB-V1 cytotox inconclusive
COc1ccc(NC(=O)CN(C)C2=NS(=O)(=O)c3ccccc32)cc1Cl	none
CCOC(=O)C1(Cc2ccc(Cl)cc2)CCN(C(=O)CCc2cnccn2)CC1	KB-3-1 tox inconclusive, KB-V1 cytotox inconclusive
Cn1c(=S)oc2ccccc21	MCF10A rerep inconclusive
Cc1ccc(-c2noc(CCCC(=O)NC3CCCCC3)n2)cc1	ELG1 repair inh inconclusive, KB-3-1 tox inconclusive, KB-V1 cytotox 16µM
CSc1nc(-c2ccc(N(C)C)cc2)c(C#N)c(=O)n1C	SW480 rerep 7.3µM, MCF10A rerep 12µM, ELG1 repair inh inconclusive
COC(=O)CN1C(=O)N/C(=C/c2ccc(OC)cc2)C1=O	none
